Measurements published in ChEMBL document CHEMBL2218924, “A broad activity screen in support of a chemogenomic map for kinase signalling research and drug discovery” (Biochem J, 2013).

Experiments:
[1] = molecular target: T1, Ephrin type-A receptor 3 (Homo sapiens) (UniProt P29320); settings: at 10 µM
T1 sequence (whole entry): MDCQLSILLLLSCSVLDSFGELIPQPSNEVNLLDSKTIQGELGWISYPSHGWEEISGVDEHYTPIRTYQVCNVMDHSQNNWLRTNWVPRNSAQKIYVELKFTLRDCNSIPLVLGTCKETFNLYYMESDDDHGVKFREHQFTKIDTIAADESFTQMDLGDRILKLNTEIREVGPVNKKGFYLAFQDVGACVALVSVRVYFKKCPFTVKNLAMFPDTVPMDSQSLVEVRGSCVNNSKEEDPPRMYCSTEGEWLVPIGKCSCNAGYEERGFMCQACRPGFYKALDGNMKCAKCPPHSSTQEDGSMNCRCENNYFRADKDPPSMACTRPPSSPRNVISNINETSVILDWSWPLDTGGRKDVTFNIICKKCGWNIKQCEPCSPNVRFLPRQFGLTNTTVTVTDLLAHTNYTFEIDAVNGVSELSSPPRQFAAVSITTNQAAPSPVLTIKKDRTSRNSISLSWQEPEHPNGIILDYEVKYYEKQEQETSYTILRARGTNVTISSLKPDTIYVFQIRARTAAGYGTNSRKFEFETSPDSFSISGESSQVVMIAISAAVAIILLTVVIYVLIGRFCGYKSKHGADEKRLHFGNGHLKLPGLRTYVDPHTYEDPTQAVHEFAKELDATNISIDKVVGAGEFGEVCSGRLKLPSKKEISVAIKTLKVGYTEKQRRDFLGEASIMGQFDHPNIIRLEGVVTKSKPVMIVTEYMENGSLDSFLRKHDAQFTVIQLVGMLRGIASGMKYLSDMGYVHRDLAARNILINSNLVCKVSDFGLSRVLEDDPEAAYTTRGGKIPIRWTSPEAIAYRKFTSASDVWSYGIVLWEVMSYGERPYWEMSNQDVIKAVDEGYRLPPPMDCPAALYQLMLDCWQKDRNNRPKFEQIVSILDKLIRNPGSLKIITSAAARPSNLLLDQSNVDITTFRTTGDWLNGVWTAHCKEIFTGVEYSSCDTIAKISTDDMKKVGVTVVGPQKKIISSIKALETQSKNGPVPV

[2] = molecular target: Ephrin type-A receptor 4 (Homo sapiens) (UniProt P54764); settings: at 1 µM
Sequence of Ephrin type-A receptor 4 (Homo sapiens) (P54764 whole entry): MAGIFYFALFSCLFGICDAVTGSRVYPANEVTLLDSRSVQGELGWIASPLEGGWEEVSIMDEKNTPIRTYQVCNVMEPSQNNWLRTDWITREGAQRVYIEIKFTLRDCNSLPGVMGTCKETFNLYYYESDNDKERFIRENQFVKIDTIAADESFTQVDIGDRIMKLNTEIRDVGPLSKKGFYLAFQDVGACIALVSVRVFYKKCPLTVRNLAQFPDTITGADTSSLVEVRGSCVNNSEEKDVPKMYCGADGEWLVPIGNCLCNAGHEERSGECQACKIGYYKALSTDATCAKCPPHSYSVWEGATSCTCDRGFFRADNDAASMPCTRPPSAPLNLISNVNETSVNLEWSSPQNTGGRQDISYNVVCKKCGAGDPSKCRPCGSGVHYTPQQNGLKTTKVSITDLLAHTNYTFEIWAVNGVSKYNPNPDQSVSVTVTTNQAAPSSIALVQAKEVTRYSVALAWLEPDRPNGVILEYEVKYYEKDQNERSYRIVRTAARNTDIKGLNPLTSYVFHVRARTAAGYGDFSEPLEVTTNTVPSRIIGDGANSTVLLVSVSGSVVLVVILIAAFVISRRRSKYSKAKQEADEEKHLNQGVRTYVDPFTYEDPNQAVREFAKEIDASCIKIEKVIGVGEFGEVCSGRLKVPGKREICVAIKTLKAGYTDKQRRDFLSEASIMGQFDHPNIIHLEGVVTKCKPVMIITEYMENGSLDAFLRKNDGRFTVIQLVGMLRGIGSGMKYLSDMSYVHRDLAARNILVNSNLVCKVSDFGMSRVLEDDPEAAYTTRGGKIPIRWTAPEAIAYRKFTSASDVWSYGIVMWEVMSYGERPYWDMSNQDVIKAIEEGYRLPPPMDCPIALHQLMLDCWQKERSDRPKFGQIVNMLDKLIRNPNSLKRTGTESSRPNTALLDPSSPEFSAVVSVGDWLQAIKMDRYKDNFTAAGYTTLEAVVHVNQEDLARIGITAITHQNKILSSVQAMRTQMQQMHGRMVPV

[3] = molecular target: Ephrin type-A receptor 4 (Homo sapiens) (UniProt P54764); settings: at 10 µM
[4] = molecular target: Ephrin type-A receptor 5 (Homo sapiens) (UniProt P54756); settings: at 1 µM
Sequence of Ephrin type-A receptor 5 (Homo sapiens) (P54756 whole entry): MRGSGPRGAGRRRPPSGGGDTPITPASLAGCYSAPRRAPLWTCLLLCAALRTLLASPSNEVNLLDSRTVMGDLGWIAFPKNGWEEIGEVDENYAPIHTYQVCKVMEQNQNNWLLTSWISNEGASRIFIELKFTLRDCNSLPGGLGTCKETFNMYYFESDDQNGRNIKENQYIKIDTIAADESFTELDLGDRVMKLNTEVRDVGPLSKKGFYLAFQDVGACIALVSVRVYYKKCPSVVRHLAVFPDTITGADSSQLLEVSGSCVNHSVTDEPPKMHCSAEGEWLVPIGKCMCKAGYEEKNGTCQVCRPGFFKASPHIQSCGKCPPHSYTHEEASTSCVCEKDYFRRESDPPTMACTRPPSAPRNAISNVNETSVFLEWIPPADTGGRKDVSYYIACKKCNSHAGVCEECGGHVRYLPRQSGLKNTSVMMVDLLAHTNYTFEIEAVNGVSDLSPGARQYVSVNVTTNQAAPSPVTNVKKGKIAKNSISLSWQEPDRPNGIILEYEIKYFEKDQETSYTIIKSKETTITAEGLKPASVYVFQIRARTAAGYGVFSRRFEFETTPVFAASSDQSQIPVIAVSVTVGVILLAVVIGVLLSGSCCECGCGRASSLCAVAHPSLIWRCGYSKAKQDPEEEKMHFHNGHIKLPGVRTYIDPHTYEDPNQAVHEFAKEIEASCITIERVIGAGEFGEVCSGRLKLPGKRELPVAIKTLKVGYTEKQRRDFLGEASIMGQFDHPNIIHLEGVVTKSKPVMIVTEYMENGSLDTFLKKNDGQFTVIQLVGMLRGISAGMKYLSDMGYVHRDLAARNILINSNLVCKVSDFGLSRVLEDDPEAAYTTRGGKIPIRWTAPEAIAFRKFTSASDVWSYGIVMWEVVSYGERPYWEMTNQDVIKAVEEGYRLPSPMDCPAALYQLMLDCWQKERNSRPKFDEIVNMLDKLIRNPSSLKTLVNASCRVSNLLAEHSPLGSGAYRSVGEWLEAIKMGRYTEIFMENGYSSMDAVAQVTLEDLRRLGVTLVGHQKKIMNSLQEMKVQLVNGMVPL

[5] = molecular target: Ephrin type-A receptor 5 (Homo sapiens) (UniProt P54756); settings: at 10 µM
[6] = molecular target: Ephrin type-A receptor 7 (Homo sapiens) (UniProt Q15375); settings: at 1 µM
Sequence of Ephrin type-A receptor 7 (Homo sapiens) (Q15375 28-998 limits assumed): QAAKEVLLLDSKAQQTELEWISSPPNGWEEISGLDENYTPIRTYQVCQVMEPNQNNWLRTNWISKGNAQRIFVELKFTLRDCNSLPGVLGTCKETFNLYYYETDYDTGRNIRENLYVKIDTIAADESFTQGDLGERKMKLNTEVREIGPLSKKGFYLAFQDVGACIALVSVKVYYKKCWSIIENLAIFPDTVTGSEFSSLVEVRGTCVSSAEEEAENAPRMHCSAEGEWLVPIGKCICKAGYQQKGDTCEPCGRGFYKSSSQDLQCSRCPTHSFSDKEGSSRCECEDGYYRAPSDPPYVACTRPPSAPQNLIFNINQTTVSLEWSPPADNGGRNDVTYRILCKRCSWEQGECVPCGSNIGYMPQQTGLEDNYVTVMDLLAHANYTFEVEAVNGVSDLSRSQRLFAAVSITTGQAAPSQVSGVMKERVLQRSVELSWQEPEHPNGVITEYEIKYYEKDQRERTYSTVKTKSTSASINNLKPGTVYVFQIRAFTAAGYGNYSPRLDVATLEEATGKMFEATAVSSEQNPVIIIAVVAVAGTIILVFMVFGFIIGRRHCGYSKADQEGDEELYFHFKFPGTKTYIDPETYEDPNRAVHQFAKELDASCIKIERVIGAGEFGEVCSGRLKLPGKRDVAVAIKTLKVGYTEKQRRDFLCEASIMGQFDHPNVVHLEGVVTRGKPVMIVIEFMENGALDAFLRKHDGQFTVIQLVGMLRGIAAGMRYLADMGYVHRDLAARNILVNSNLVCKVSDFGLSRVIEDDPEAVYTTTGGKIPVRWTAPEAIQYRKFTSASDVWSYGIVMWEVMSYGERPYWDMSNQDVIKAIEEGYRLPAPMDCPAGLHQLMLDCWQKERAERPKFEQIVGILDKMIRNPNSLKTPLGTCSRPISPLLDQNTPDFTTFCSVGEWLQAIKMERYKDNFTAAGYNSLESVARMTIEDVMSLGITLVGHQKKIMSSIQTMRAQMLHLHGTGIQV

[7] = molecular target: Ephrin type-A receptor 7 (Homo sapiens) (UniProt Q15375); settings: at 10 µM
[8] = molecular target: T2, Ephrin type-A receptor 8 (Homo sapiens) (UniProt P29322); settings: at 1 µM
T2 sequence (whole entry): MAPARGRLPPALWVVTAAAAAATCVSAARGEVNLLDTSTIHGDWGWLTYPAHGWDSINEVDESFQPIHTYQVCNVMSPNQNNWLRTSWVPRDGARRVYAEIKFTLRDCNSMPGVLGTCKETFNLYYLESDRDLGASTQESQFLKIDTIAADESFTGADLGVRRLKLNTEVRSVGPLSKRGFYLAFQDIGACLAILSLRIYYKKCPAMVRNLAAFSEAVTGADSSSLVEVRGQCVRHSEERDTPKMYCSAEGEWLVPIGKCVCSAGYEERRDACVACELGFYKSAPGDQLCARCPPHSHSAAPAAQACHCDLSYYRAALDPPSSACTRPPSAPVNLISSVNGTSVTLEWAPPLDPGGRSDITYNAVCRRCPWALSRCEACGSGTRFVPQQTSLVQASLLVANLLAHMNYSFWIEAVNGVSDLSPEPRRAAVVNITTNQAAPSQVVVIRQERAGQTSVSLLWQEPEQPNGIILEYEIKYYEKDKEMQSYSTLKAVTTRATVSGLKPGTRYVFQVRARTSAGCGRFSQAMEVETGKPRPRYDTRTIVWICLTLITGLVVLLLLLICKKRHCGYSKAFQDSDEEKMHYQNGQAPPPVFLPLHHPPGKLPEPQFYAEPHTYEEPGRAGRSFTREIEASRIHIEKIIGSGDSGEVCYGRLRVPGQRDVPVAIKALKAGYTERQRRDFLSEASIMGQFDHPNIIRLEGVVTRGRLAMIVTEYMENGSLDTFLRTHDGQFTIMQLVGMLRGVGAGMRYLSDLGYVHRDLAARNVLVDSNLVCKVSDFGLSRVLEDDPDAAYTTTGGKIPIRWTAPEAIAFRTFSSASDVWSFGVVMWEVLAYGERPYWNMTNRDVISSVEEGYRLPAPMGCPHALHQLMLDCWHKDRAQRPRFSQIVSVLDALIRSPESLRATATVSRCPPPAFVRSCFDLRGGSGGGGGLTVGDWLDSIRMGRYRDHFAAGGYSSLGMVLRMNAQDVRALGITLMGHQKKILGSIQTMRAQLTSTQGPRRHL

[9] = molecular target: T2, Ephrin type-A receptor 8 (Homo sapiens); settings: at 10 µM

CCCC(=O)Oc1ccc2[nH]c(C(=O)c3cc4ccccc4[nH]3)cc2c1
residual activity [1]: 105% | residual activity [2]: 105% | residual activity [3]: 91% | residual activity [4]: 107% | residual activity [5]: 99% | residual activity [6]: 96% | residual activity [7]: 86% | residual activity [8]: 92% | residual activity [9]: 98%
